# The whole screen tested about 5,500 compounds, of which about 2,000 (36%) were called active. Roughly 18% stayed inconclusive and do not appear here. The list shows a part of the results. A number with no mark means an inactive call. Rule as the data show it: active = normalized growth mostly below about 0.91 (no sharp cut-off); inconclusive = no clear call, values can overlap the other calls; inactive = mostly above about 0.92.
# Experiment: chemical genetic growth profiling, strain panel (AID 1159580);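 also: tested at 20 µM; growth read once vehicle control cultures reached saturation at 30 °C; 1 = growth at the plate median or of vehicle wells; lower values mean less growth of the strain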
# Conditions: growth OD
smiles,measurement,setting,value
C[C@](N)(Cc1ccc(O)c(O)c1)C(=O)O,normalized growth,"S. cerevisiae deletion strains, locus YJR075W, strain HOC1, active compounds read low",1.01
same,normalized growth,"S. cerevisiae deletion strains, locus YKL009W, strain mrt4, active compounds read low",0.97
same,normalized growth,"S. cerevisiae deletion strains, locus YKL068W, active compounds read low",0.997
same,normalized growth,"S. cerevisiae deletion strains, locus YKL085W, strain MDH1 (second series), active compounds read low",0.983
same,normalized growth,"S. cerevisiae deletion strains, locus YKL085W, strain MDH1, active compounds read low",0.983
same,normalized growth,"S. cerevisiae deletion strains, locus YKL160W, strain elf1, active compounds read low",0.927
same,normalized growth,"S. cerevisiae deletion strains, locus YKL190W, strain CNB1, active compounds read low",0.951
same,normalized growth,"S. cerevisiae deletion strains, locus YKR001C, strain vps1, active compounds read low",0.979
same,normalized growth,"S. cerevisiae deletion strains, locus YKR026C, strain gcn3, active compounds read low",0.986
same,normalized growth,"S. cerevisiae deletion strains, locus YKR091W, strain srl3, active compounds read low",0.972
same,normalized growth,"S. cerevisiae deletion strains, locus YLL001W, strain dnm1, active compounds read low",0.914
same,normalized growth,"S. cerevisiae deletion strains, locus YLL026W, active compounds read low",0.984
same,normalized growth,"S. cerevisiae deletion strains, locus YLL041C, strain sdh2, active compounds read low",0.994
same,normalized growth,"S. cerevisiae deletion strains, locus YLR027C, strain aat2, active compounds read low",0.983
same,normalized growth,"S. cerevisiae deletion strains, locus YLR039C, strain RIC1, active compounds read low",0.975
same,normalized growth,"S. cerevisiae deletion strains, locus YLR058C, strain SHM2, active compounds read low",0.979
same,normalized growth,"S. cerevisiae deletion strains, locus YLR102C, strain apc9, active compounds read low",1
same,normalized growth,"S. cerevisiae deletion strains, locus YLR113W, strain HOG1, active compounds read low",1
same,normalized growth,"S. cerevisiae deletion strains, locus YLR221C, strain rsa3, active compounds read low",0.911
same,normalized growth,"S. cerevisiae deletion strains, locus YLR258W, strain gsy2, active compounds read low",0.959
same,normalized growth,"S. cerevisiae deletion strains, locus YLR262C, strain YPT6 (second series), active compounds read low",0.892
same,normalized growth,"S. cerevisiae deletion strains, locus YLR262C, strain YPT6, active compounds read low",0.878
same,normalized growth,"S. cerevisiae deletion strains, locus YLR268W, strain sec22, active compounds read low",1.06
same,normalized growth,"S. cerevisiae deletion strains, locus YLR320W, strain mms22, active compounds read low",0.944
same,normalized growth,"S. cerevisiae deletion strains, locus YLR330W, strain CHS5, active compounds read low",0.982
same,normalized growth,"S. cerevisiae deletion strains, locus YLR342W, strain FKS1 (second series), active compounds read low",0.861
same,normalized growth,"S. cerevisiae deletion strains, locus YLR342W, strain FKS1, active compounds read low",0.967
same,normalized growth,"S. cerevisiae deletion strains, locus YLR357W, strain rsc2, active compounds read low",0.92
same,normalized growth,"S. cerevisiae deletion strains, locus YLR370C, strain arc18, active compounds read low",0.945
same,normalized growth,"S. cerevisiae deletion strains, locus YLR371W, strain rom2, active compounds read low",0.983
same,normalized growth,"S. cerevisiae deletion strains, locus YLR384C, strain iki3, active compounds read low",0.981
same,normalized growth,"S. cerevisiae deletion strains, locus YLR418C, strain cdc73, active compounds read low",1
same,normalized growth,"S. cerevisiae deletion strains, locus YML016C, strain PPZ1, active compounds read low",0.957
same,normalized growth,"S. cerevisiae deletion strains, locus YML032C, strain rad52, active compounds read low",1.01
same,normalized growth,"S. cerevisiae deletion strains, locus YML120C, strain ndi1, active compounds read low",0.915
same,normalized growth,"S. cerevisiae deletion strains, locus YML124C, strain tub3, active compounds read low",0.993
same,normalized growth,"S. cerevisiae deletion strains, locus YMR058W, strain fet3, active compounds read low",0.944
same,normalized growth,"S. cerevisiae deletion strains, locus YMR078C, strain ctf18, active compounds read low",0.99
same,normalized growth,"S. cerevisiae deletion strains, locus YMR125W, strain sto1, active compounds read low",0.941
same,normalized growth,"S. cerevisiae deletion strains, locus YMR129W, active compounds read low",0.985
same,normalized growth,"S. cerevisiae deletion strains, locus YMR205C, strain PFK2, active compounds read low",0.983
same,normalized growth,"S. cerevisiae deletion strains, locus YMR223W, strain ubp8, active compounds read low",0.938
same,normalized growth,"S. cerevisiae deletion strains, locus YMR231W, strain pep5, active compounds read low",0.988
same,normalized growth,"S. cerevisiae deletion strains, locus YMR263W, strain SAP30, active compounds read low",1
same,normalized growth,"S. cerevisiae deletion strains, locus YMR307W, strain GAS1, active compounds read low",0.765
same,normalized growth,"S. cerevisiae deletion strains, locus YNL067W, strain RPL9B, active compounds read low",0.979
same,normalized growth,"S. cerevisiae deletion strains, locus YNL071W, strain lat1, active compounds read low",0.978
same,normalized growth,"S. cerevisiae deletion strains, locus YNL128W, strain TEP1, active compounds read low",0.896
same,normalized growth,"S. cerevisiae deletion strains, locus YNL153C, strain GIM3, active compounds read low",1.01
same,normalized growth,"S. cerevisiae deletion strains, locus YNL183C, strain NPR1, active compounds read low",0.976
same,normalized growth,"S. cerevisiae deletion strains, locus YNL209W, strain ssb2, active compounds read low",0.891 (active)
same,normalized growth,"S. cerevisiae deletion strains, locus YNL233W, strain BNI4, active compounds read low",0.972
same,normalized growth,"S. cerevisiae deletion strains, locus YNL248C, strain rpa49, active compounds read low",0.979
same,normalized growth,"S. cerevisiae deletion strains, locus YNL250W, strain rad50, active compounds read low",0.982
same,normalized growth,"S. cerevisiae deletion strains, locus YNL271C, strain bni1, active compounds read low",0.989
same,normalized growth,"S. cerevisiae deletion strains, locus YNL298W, strain CLA4, active compounds read low",0.999
same,normalized growth,"S. cerevisiae deletion strains, locus YNL307C, strain MCK1, active compounds read low",0.996
same,normalized growth,"S. cerevisiae deletion strains, locus YNL322C, strain KRE1 (second series), active compounds read low",0.96
same,normalized growth,"S. cerevisiae deletion strains, locus YNL322C, strain KRE1, active compounds read low",0.984
same,normalized growth,"S. cerevisiae deletion strains, locus YNR049C, strain mso1, active compounds read low",0.969
same,normalized growth,"S. cerevisiae deletion strains, locus YNR052C, strain pop2, active compounds read low",0.991
same,normalized growth,"S. cerevisiae deletion strains, locus YOL006C, strain TOP1, active compounds read low",0.529 (active)
same,normalized growth,"S. cerevisiae deletion strains, locus YOL012C, strain htz1",0.552
same,normalized growth,"S. cerevisiae deletion strains, locus YOL147C, strain pex11, active compounds read low",0.989
same,normalized growth,"S. cerevisiae deletion strains, locus YOR001W, strain rrp6, active compounds read low",1.02
same,normalized growth,"S. cerevisiae deletion strains, locus YOR061W, strain CKA2, active compounds read low",0.938
same,normalized growth,"S. cerevisiae deletion strains, locus YOR069W, strain VPS5, active compounds read low",0.991
same,normalized growth,"S. cerevisiae deletion strains, locus YOR070C, strain gyp1, active compounds read low",0.988
same,normalized growth,"S. cerevisiae deletion strains, locus YOR080W, strain dia2, active compounds read low",0.956
same,normalized growth,"S. cerevisiae deletion strains, locus YOR083W, strain WHI5, active compounds read low",0.919
same,normalized growth,"S. cerevisiae deletion strains, locus YOR106W, strain vam3, active compounds read low",0.885
same,normalized growth,"S. cerevisiae deletion strains, locus YOR136W, strain idh2, active compounds read low",0.99
same,normalized growth,"S. cerevisiae deletion strains, locus YOR144C, strain elg1, active compounds read low",1.01
same,normalized growth,"S. cerevisiae deletion strains, locus YOR184W, strain ser1, active compounds read low",0.998
same,normalized growth,"S. cerevisiae deletion strains, locus YOR231W, strain MKK1, active compounds read low",1.03
same,normalized growth,"S. cerevisiae deletion strains, locus YOR265W, strain rbl2, active compounds read low",0.956
same,normalized growth,"S. cerevisiae deletion strains, locus YOR270C, strain vph1, active compounds read low",0.965
same,normalized growth,"S. cerevisiae deletion strains, locus YOR290C, strain snf2, active compounds read low",0.86 (active)
same,normalized growth,"S. cerevisiae deletion strains, locus YOR316C, strain cot1, active compounds read low",1
same,normalized growth,"S. cerevisiae deletion strains, locus YPL051W, strain arl3, active compounds read low",0.947
same,normalized growth,"S. cerevisiae deletion strains, locus YPL055C, strain LGE1, active compounds read low",0.915
same,normalized growth,"S. cerevisiae deletion strains, locus YPL078C, strain atp4, active compounds read low",0.947
same,normalized growth,"S. cerevisiae deletion strains, locus YPL106C, strain sse1, active compounds read low",0.882
same,normalized growth,"S. cerevisiae deletion strains, locus YPL240C, strain hsp82, active compounds read low",0.979
same,normalized growth,"S. cerevisiae deletion strains, locus YPL241C, strain CIN2, active compounds read low",0.966
same,normalized growth,"S. cerevisiae deletion strains, locus YPL256C, strain CLN2, active compounds read low",1.08
same,normalized growth,"S. cerevisiae deletion strains, locus YPR119W, strain clb2, active compounds read low",0.993
same,normalized growth,"S. cerevisiae deletion strains, locus YPR141C, strain kar3, active compounds read low",0.987
same,normalized growth,"S. cerevisiae deletion strains, locus YPR163C, strain tif3, active compounds read low",1
same,normalized growth,"S. cerevisiae deletion strains, locus YPR167C, strain met16, active compounds read low",0.997
same,normalized growth,"S. cerevisiae deletion strains, strain wtn01, active compounds read low",1.01
same,normalized growth,"S. cerevisiae strains, strain wild type, active compounds read low",0.9 (active)

# Source: PubChem BioAssay AID1159580 (chemical genetic matrix, 2015)
